Test results: PMC13494018
A number with no mark means an inactive call. No rule for the calls is given here.

B1: design_605_6ebdab39-eaab-4492-afcb-164e20c3b25e_165_dldesign_0_cycle1_af2pred (protein)
chain: AAAAEAAAKEAAAKLAIAEARALIRAGRANPKFGVELALEGAKIAREAAKKNPAMKEELEKTAKEAEKEAKKLA
B2: design_605_6ebdab39-eaab-4492-afcb-164e20c3b25e_178_dldesign_0_cycle1_af2pred (protein)
chain: MSEEIKKKAEEIVEEALKKAEAAPTVEEAQAILDEALDKAVSLGKTIEEKKYAADLVSKARKKLREVWKAR
B3: design_605_6ebdab39-eaab-4492-afcb-164e20c3b25e_250_dldesign_0_cycle1_af2pred (protein)
chain: AAAAAAARLAAGLAAAAKFVEEATKKAREIAAKKTPEESAKAKAEVEEYEAMARDALAMGNAAGARSIARLALEKVS
B4: design_605_6ebdab39-eaab-4492-afcb-164e20c3b25e_258_dldesign_0_cycle1_af2pred (protein)
chain: KAKELSKIVHEGFQAAKELELLAKKDPRMKPAAEEAEKLRKKAVEAAKAGDYEKAAEYAKKLKELAEKALKEYE
B5: design_605_6ebdab39-eaab-4492-afcb-164e20c3b25e_390_dldesign_0_cycle1_af2pred (protein)
chain: KEEKVEEVKKKMEESSLAEAVFIGIEAVMEFTKDAPEYMRKIVKAGRKGGEEGDEEKAKKEMAEIVKKAAE
B6: design_605_6ebdab39-eaab-4492-afcb-164e20c3b25e_437_dldesign_0_cycle1_af2pred (protein)
chain: MKEEAEEAKKRAEAIKKAAKEDPDKAAALIAKGFASPLAAAVKAAPPETRAEAAAQAAKVATRILENEARSYERTAN
B7: design_605_6ebdab39-eaab-4492-afcb-164e20c3b25e_445_dldesign_0_cycle1_af2pred (protein)
chain: AKEKALIDLQIAEQMAEAAKEGYAGTAAAKRAAKAAKRAIKLDPSLAEEAVKIMKELAKAAAKQDPEAGKVAAKELKEVEKEAKKVKE
B8: design_605_6ebdab39-eaab-4492-afcb-164e20c3b25e_494_dldesign_0_cycle1_af2pred (protein)
chain: AEALEKGKAASAALDANIATGFATAEKTGDKAAAGAAAVAATAEAGAAIGPEAAEKGRRVMTSIFDGYVKA
B9: design_605_6ebdab39-eaab-4492-afcb-164e20c3b25e_501_dldesign_0_cycle1_af2pred (protein)
chain: AAAEEAAKKALKELKEEAKKLVEEAKKSNAEEAKKKRKEVVELGKEYAEKAAASPEVQKEIAKVVHEAQEELAEAAFEHSRKEKE
B10: design_605_6ebdab39-eaab-4492-afcb-164e20c3b25e_558_dldesign_0_cycle1_af2pred (protein)
chain: EEEKKLVELLHEAQELAAEAEFYSKKDKEKSKEYIEKATKKIEEAAKLAGFEPIKAKNVEDLKEVLKEAIKKASERIKERKA
B11: design_605_6ebdab39-eaab-4492-afcb-164e20c3b25e_565_dldesign_0_cycle1_af2pred (protein)
chain: AVEKTIAELLKAASAAIIELFDDPEKGRAKLAEVLAKAEAAAKAASPKDAAKIQAALDEMKKRGEAAIKRVEEDEKIAK
B12: design_605_6ebdab39-eaab-4492-afcb-164e20c3b25e_593_dldesign_0_cycle1_af2pred (protein)
chain: EVEAKASEVAARARQVIAEAEYLERRAKKEGDKEKEKKAKEAKELAEKALELIKKGGLEGVEKAEKLVEEAEKLLEE
B13: design_605_6ebdab39-eaab-4492-afcb-164e20c3b25e_648_dldesign_0_cycle1_af2pred (protein)
chain: AEAEELKKKASQYLMEAFDTGSEEELKKAIEYAEKAAEAASEEEGKKILEEKEKMKKGFERFLKAYKEAQKKAEE
B14: design_605_6ebdab39-eaab-4492-afcb-164e20c3b25e_661_dldesign_0_cycle1_af2pred (protein)
chain: MEEFEKLVKEAEKLIKKALESKDKEERKKLVEEAKEVLKKAQKLGKELAAKSTPEEAKEIVEKMHELHEKLAEAKQKAS
B15: design_605_6ebdab39-eaab-4492-afcb-164e20c3b25e_689_dldesign_0_cycle1_af2pred (protein)
chain: GAAQEEADKALEKAGKILKEAEKLAKEAAKIGTEEEAKELEELIKKAKELLEKGKASTPEEKKKLAVEAAEYAHEARALAKHILASK
B16: design_605_6ebdab39-eaab-4492-afcb-164e20c3b25e_707_dldesign_0_cycle1_af2pred (protein)
chain: MKKQAIELAEEAKELMEKEGATPEAVALASSALRTAGFPRELAEEVREAYKKDKEEGEKKLKEAVKLVLERAKKK
B17: design_605_6ebdab39-eaab-4492-afcb-164e20c3b25e_729_dldesign_0_cycle1_af2pred (protein)
chain: SSSKETSEFNRELQKRARAAGEELEKKSKNPEAGKEAKKLLSNGLMESFDKSSKEEAKAALDKAIAEAKKHVEEAS
B18: design_605_6ebdab39-eaab-4492-afcb-164e20c3b25e_737_dldesign_0_cycle1_af2pred (protein)
chain: MEELKEQIKEIKEKAEEILKNKETASLGILAESNAEDAEKLLKAGEADPSTKEKNVAEAKKFLKAAKEYAEKGLELMKKLK
B19: design_605_6ebdab39-eaab-4492-afcb-164e20c3b25e_758_dldesign_0_cycle1_af2pred (protein)
chain: SEYFKEAVDVASKIVRAYHALAAVFPETAAQLEADGDAKVDKVMAAAELAEKDPEKGKAELEKQKAEAEKIKAEADKAAAAAR
B20: design_605_6ebdab39-eaab-4492-afcb-164e20c3b25e_768_dldesign_0_cycle1_af2pred (protein)
chain: DIAKLAEKAAKALKKAAEEGLEALAKAAALVQEARAEAKFKGLKEVAELLEKALKLAREAGKTEDEEERKALAEKAAKYAEEAAKKAK
B21: design_605_6ebdab39-eaab-4492-afcb-164e20c3b25e_778_dldesign_0_cycle1_af2pred (protein)
chain: EVKELIKKAKELIEKAEKLTKSGEKLEEGEKAAEEAKKVVEEAKKVAKDSTPEEKFAVAEALAELRNVEREIKKAKEEK
B22: design_605_6ebdab39-eaab-4492-afcb-164e20c3b25e_799_dldesign_0_cycle1_af2pred (protein)
chain: GEKEKLKKEAEELEKKAKELEKKAEEKFKKNIKKGSKALSYVEQAKNAAKVAKKYAEEGKVEEAKKALEKAKEYLKKAKEYVEE
B23: design_605_6ebdab39-eaab-4492-afcb-164e20c3b25e_858_dldesign_0_cycle1_af2pred (protein)
chain: ALEEFKKLLQKLIDLTAAVPEAAKAREELENGTPREALKAAIKAAKAKAAADPSVAPELEKLVHELSQAAAEAELELKK
B24: design_605_6ebdab39-eaab-4492-afcb-164e20c3b25e_883_dldesign_0_cycle1_af2pred (protein)
chain: DAEIQAILEQAKKALKAAKESLEKGKKYEEEGKKNLAEAYYEHAIHNAEQAIKLAEQNIAAGGKPEEAQKIKDEAKKVKEEAKG
B25: design_605_6ebdab39-eaab-4492-afcb-164e20c3b25e_904_dldesign_0_cycle1_af2pred (protein)
chain: AEAEKKAKEGKEKMEAGKKKLAEAKKTGSAELAKEAAKLFKEAGKLFAAVPEQQANAAEAAKLAHEAYELAAEARAK
B26: design_605_6ebdab39-eaab-4492-afcb-164e20c3b25e_1026_dldesign_0_cycle1_af2pred (protein)
chain: AEKEETEEKAKEVLKKAEEAAEKILKKDPKKAQEVYRIIFLGESKRLAGDYEEALKLYEEALKKAEELNKEL
B27: design_605_6ebdab39-eaab-4492-afcb-164e20c3b25e_1027_dldesign_0_cycle1_af2pred (protein)
chain: ALEEAKKKIEEAEKRASKRLDEVAAKVSPEEAKKLEEAKKELKEKTEKAKKLSPEEAIKLAAEAAAKAYEAAAEARAKE
B28: design_605_6ebdab39-eaab-4492-afcb-164e20c3b25e_1042_dldesign_0_cycle1_af2pred (protein)
chain: ELEKLAKKAEDAAAVLKNSKARAHALSAALQLEAGNKELAKKSATAAAAVLDANPDITPEEEKARDALKEIADWLA
B29: design_605_6ebdab39-eaab-4492-afcb-164e20c3b25e_1054_dldesign_0_cycle1_af2pred (protein)
chain: DVTEKAKKAAEEALKADAETAAKLLSEAAKLAVEAGDSEGMHIIRQAISEMDFAGKKEGAAKARAAAAAAVRARQAALAA
B30: design_605_6ebdab39-eaab-4492-afcb-164e20c3b25e_1133_dldesign_0_cycle1_af2pred (protein)
chain: NAAEIAAAKAALAEARAAFEAAGAALVAADPSYAPQVAKALARIDKLEADGKANPALAAEYYQLATDIAEDQAANAKKLLAAIT
B31: design_605_6ebdab39-eaab-4492-afcb-164e20c3b25e_1234_dldesign_0_cycle1_af2pred (protein)
chain: SGVKETAIEVAEDAKKAAEEAEKLAKEKPEFAKELKKVAEKAKKAAKKALEGAKKSEEEARKATAEAATALALAENVIDTVKLA
B32: design_605_6ebdab39-eaab-4492-afcb-164e20c3b25e_1408_dldesign_0_cycle1_af2pred (protein)
chain: AEEEEKIKKKAKEIVDTIVKAAKEGLEKARKTAAELAKKYGMKTEDAALVRSLAVKTAKEGGKYYEDAVEAAVEGIKE
B33: design_605_6ebdab39-eaab-4492-afcb-164e20c3b25e_1415_dldesign_0_cycle1_af2pred (protein)
chain: AAKLEAKMKAMDMAVEAGEADAEDEEKGKEKLEELKKMVEEIAKEIGEEAGESAWRIAMDVYEHTVKMKK
B34: design_605_6ebdab39-eaab-4492-afcb-164e20c3b25e_1459_dldesign_0_cycle1_af2pred (protein)
chain: AAEEARKKKLEEFAKKAKEAAKKFSPEYAKKAKEAAKLYEQGKTATPAEAAALAQKARQLLAEAEYEDKK
B35: design_605_6ebdab39-eaab-4492-afcb-164e20c3b25e_1473_dldesign_0_cycle1_af2pred (protein)
chain: AKEILDAQMKILDAANEAEKVDPELGKEIREKYKKVAEEGKKLSPEEALKALKAMAEEAEKKAKEAKKEAEKKKLE
B36: design_605_6ebdab39-eaab-4492-afcb-164e20c3b25e_1481_dldesign_0_cycle1_af2pred (protein)
chain: SEVEEAIKKIKDTAAKATAAAIAAAAVDPTLGANVAADGQAKLTELAWEYSKKYPEHKEEIEKTRKEERKAMRDAVGAAIAAVA
B37: design_605_6ebdab39-eaab-4492-afcb-164e20c3b25e_1493_dldesign_0_cycle1_af2pred (protein)
chain: TIEKNVALAEKLAERAKEVAKKAAADPNKKEAAKLAKKAAELAKEAAALAKEGKIAEGAKKMHEARELLAEAEHLLRK
B38: design_605_6ebdab39-eaab-4492-afcb-164e20c3b25e_1516_dldesign_0_cycle1_af2pred (protein)
chain: EKEKEAKEIIEKARKALKEARKKLKAKGATPEQAKKMQEARELAAEADYLAKKDPKKGKEIAEKAIELAKKAAE

Molecular target: VTCN1, Q7Z7D3
Sequence (Q7Z7D3 whole entry): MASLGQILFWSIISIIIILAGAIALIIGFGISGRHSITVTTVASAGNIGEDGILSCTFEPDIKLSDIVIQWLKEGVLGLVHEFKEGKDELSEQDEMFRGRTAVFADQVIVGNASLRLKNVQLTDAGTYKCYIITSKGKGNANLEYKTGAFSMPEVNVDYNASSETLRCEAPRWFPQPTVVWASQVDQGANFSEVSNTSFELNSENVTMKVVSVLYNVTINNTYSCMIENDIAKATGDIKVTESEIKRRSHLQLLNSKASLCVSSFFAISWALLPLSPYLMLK

Row | Binder | binding in a display sort
1 | B1 | not found
2 | B2 | not found
3 | B3 | not found
4 | B4 | not found
5 | B5 | not found
6 | B6 | not found
7 | B7 | not found
8 | B8 | not found
9 | B9 | not found
10 | B10 | not found
11 | B11 | not found
12 | B12 | not found
13 | B13 | not found
14 | B14 | not found
15 | B15 | not found
16 | B16 | not found
17 | B17 | not found
18 | B18 | not found
19 | B19 | not found

Row | Binder | binding in a display sort
20 | B20 | not found
21 | B21 | not found
22 | B22 | not found
23 | B23 | not found
24 | B24 | not found
25 | B25 | not found
26 | B26 | not found
27 | B27 | not found
28 | B28 | not found
29 | B29 | not found
30 | B30 | not found
31 | B31 | not found
32 | B32 | not found
33 | B33 | not found
34 | B34 | not found
35 | B35 | not found
36 | B36 | not found
37 | B37 | not found
38 | B38 | not found
